Results taken from PubChem BioAssay AID1852 (Sanford-Burnham Center for Chemical Genomics, 2009).
Out of some 2,500 compounds screened, about 1,100 (44%) were called active.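 The calls were made as follows: active = inhibition above 50% at 4 µM in the single-point screen; inactive = inhibition of 50% or less.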 So high a share suggests a set chosen from earlier hits. Some of the results follow.

Experiment: blockers of TNF-a NF-kB luciferase induction – cell-based, HEK293T NF-kB-Luc, luminescence, selectivity assay for NOD1/NOD2 signaling inhibitor project, primary screen (AID 1852)
Conditions: TNF-a induced, 14 h, at 4 µM, stronger effect = higher value

inhibition, active:
Nc1nc(N)c2cc(Sc3ccc4ccccc4c3)ccc2n1 51.9%, O=C(N/N=C/c1ccccn1)c1ccc(Cl)c(Cl)c1 101%, C/C(=N\NC(=O)c1ccc(F)cc1)c1ccccn1 106%, CC(=O)n1cc(N(C(=O)CCl)c2ccc(C)cc2)c2ccccc21 53.1%, CN(c1ccccc1)S(=O)(=O)c1ccc(C(=O)Nc2nnc(-c3ccc(F)cc3)o2)cc1 95%, O=[N+]([O-])c1ccc(O)c(/C=N\N=C2c3ccccc3-c3ccccc32)c1 77%, CC(C)(C)c1ccc(-c2noc(CCC(=O)Nc3cccnc3)n2)cc1 71.6%, O=[N+]([O-])c1ccc(Oc2ccc(F)cc2Br)c2ccncc12 66.6%, O=[N+]([O-])c1ccc(O)c(/C=N/Nc2nc3ccccc3[nH]2)c1 67.8%, Cc1cc(C)c(S(=O)(=O)/N=C2\C=C(Nc3ccc(C(=O)O)cc3)C(=O)c3ccccc32)c(C)c1 107%, O=C(Nc1ccc(F)cc1)c1ccc(CN2CCc3ccccc3C2)cc1 87.4%, CC(C)c1ccc(S(=O)(=O)/N=C2\C=C(NS(=O)(=O)c3ccccc3)C(=O)c3ccccc32)cc1 103%, CCOc1ccc(/C=C2/Sc3ccc(C(=O)N4CCOCC4)cc3N(C)C2=O)cc1OC 54.9%, Cn1ncc2c(N3CCN(c4ccc(Cl)c(Cl)c4)CC3)ncnc21 104%, CCC(C)(C)c1ccc(Oc2ccc(N)cc2)cc1 75.5%, COc1ccccc1C(=O)Nc1nc(-c2ccc(S(=O)(=O)N3CCOCC3)cc2)cs1 99.6%, CCN(CC)S(=O)(=O)c1cccc(-n2c(O)c(C=Nc3ccccc3C(=O)O)c3ccccc3c2=O)c1 70.1%, Cc1c(N=C2C=CC(=O)c3ccccc32)c(=O)n(-c2ccccc2)n1C 76.4%, C(=N\Nc1nc(-c2ccccn2)nc2ccccc12)/c1ccccc1 78.9%, O=C(NCCCSc1ccccc1)c1cc(Cl)ccc1O 80.1%, O=[N+]([O-])c1ccc(/C=N/N=C/c2ccc([N+](=O)[O-])o2)o1 83%, O=C(/C=C/c1ccc2c(c1)OCO2)Nc1nc(-c2ccccc2)cs1 103%, Cc1cc(Br)ccc1SCC(=O)OC/C(O)=C(\C#N)c1nc2ccccc2[nH]1 106%, Cc1scc(C(=O)N/N=C/c2ccc([N+](=O)[O-])o2)c1C 72%, C/C(=N\NC(=O)c1cc2ccccc2cc1O)c1cc2ccccc2o1 105%, COc1cccc(NC(=O)Nc2cccc(C(=O)O)c2)c1 65.7%, O=C(Nc1nc(-c2ccccc2)cs1)C1CCCN(S(=O)(=O)c2ccccc2)C1 (configuration not stated) 87.9%, CC(C)CC(=O)/C(=C\c1ccc(Cl)cc1Cl)n1cncn1 64.5%, Cc1ccccc1N(Cc1cc(=O)[nH]c2ccccc12)C(=O)CCl 105%, O=[N+]([O-])c1cc(Br)c(O)c(/C=N/Nc2nc3ccccc3s2)c1 79.2%, Cc1ccc(S(=O)(=O)c2cc3cc(Br)ccc3oc2=O)cc1 58.4%, O=C(Nc1ccc(Cc2ccncc2)cc1)c1ccc(S(=O)(=O)N2CCCC2)cc1 50.3%, CC(=O)c1cccc(Nc2ncnc3ccc(Br)cc23)c1 60.8%, O=C(Nc1nnc(-c2ccccc2Cl)o1)c1ccc(S(=O)(=O)N2CCCCCC2)cc1 93.9%, CCn1nc(C)c(CNC(=O)c2ccc(OC3CCN(Cc4ccccn4)CC3)cc2)c1C 50.2%, CC(=O)NC(c1ccc(C)cc1)c1cc([N+](=O)[O-])c2cccnc2c1O (configuration not stated) 76.4%, CC(=O)NC(c1ccc2ccccc2c1)c1ccc2cccnc2c1O (configuration not stated) 75.2%, Cc1nn(-c2ccccc2)c(Cl)c1C(=O)N1CCN(c2ncnc3c2cnn3-c2ccccc2)CC1 86.6%, COc1ccc(CCNC(=O)C(C)n2nc(C)c3c(C)n(-c4ccc(C)cc4)nc3c2=O)c(OC)c1 (configuration not stated) 56.1%, N#Cc1c(NC(=O)CSc2ncn[nH]2)sc2c1CCCCC2 73.9%, COc1cccc(CN(C)C(=O)CNC(=O)c2ccc(-c3ccccc3)cc2)c1OC 57%, Cc1cccc(Cc2cnc(N3C(=N)SC(C)C3=O)s2)c1 (configuration not stated) 100%, COc1ccc(CCNc2ncnc3c2oc2ccccc23)cc1OC 54.8%, COc1cc(NC(=O)COc2cc(O)c3c(c2)OC(C)(C)CC3=O)cc(OC)c1OC 64.6%, COc1cc(OC)cc(-c2cc3nc(C)c(CCC(=O)O)c(C)n3n2)c1 85.7%, COc1ccc(CNc2ncnc3ccccc23)cc1 65.6%, CCCc1ccc(-c2c(C)sc(NC(=O)c3ccnn3C)c2C#N)cc1 86.3%, O=C(Nc1ccccc1C(=O)Nc1nnc(C(F)(F)F)s1)c1ccccc1Cl 86.7%, CCCCn1c(SCC(=O)Nc2nnc(CC)s2)nc2c1c(=O)n(C)c(=O)n2C 51.6%, COc1ccc(-c2cc(C(F)(F)F)nc(S(=O)(=O)CCCC(=O)Nc3cccc(O)c3)n2)cc1OC 81.5%, CCc1cc(C(=O)N/N=C/c2ccc(O)cc2O)c2ccccc2n1 50.7%, CCCCn1c(SCC(=O)Nc2nnc(C(C)C)s2)nc2c1c(=O)n(C)c(=O)n2C 54.3%

inhibition, inactive:
CCOc1ccc(OCCN2C(=O)NC3(CCCc4ccccc43)C2=O)cc1 (configuration not stated) 18.7%, Cc1ccc(S(=O)Cc2ccc(C(=O)N3CCN(C4CCCCC4)CC3)o2)cc1 (configuration not stated) -23.1%, COc1ccccc1-c1cc(C(F)(F)F)nc(S(=O)(=O)CCCC(=O)Nc2cccnc2Cl)n1 37.1%, Oc1c(CN2CCN(c3ccccn3)CC2)cc(Cl)c2cccnc12 20.4%, COc1ccccc1N1CCN(C(=O)c2sc3ncnc(N4CCN(c5ccccn5)CC4)c3c2C)CC1 -30.1%, O=C(Nc1cccc(C(=O)O)c1)Nc1ccccc1Cl -17.8%, COc1ccccc1NS(=O)(=O)c1cccc(NC(=O)c2ccc3ccccc3n2)c1 15.4%, COc1cccc(C(=O)/C=C/c2ccc(OCC#N)c(OC)c2)c1 -58.9%, Nc1nc(CCl)nc(Nc2cccc3ccccc23)n1 44.3%, O=C(CCl)N1c2ccccc2SCC1c1ccccc1 (configuration not stated) 32.2%, COc1cccc(/C=C/C(=C2/C(=O)N(c3ccccc3)N=C2C)c2ccccc2)c1OC 7.3%, COc1ccc2[nH]c3c(c2c1)CCN1C(=O)N([C@@H](C)C(=O)NC2CC2)C(=O)[C@]31C 24.6%, CN(C)S(=O)(=O)c1cc(NC(=O)CSc2nn(-c3ccc(Cl)cc3)c(=S)s2)ccc1Cl -20.5%, Cc1cc(Nc2nc3ccccc3nc2Cl)n(-c2ccc([N+](=O)[O-])cc2)n1 28.5%, Cc1cccc(CS(=O)(=O)c2ncc(Cl)c(C(=O)Nc3c(C)cccc3C)n2)c1 46.2%, Cc1nc(N2CCN(c3ccccn3)CC2)c2c(C)c(C(=O)N3CCN(c4ccccc4F)CC3)sc2n1 -27.6%, O=C(N/C(=C/c1ccc([N+](=O)[O-])cc1)C(=O)N1CCOCC1)c1ccco1 14%, O=C(N/N=C/c1ccc(O)cc1O)c1ccncc1 28.2%, COc1cccc(NS(=O)(=O)c2ccc(Br)s2)c1 -23.8%, CCn1nc(C)c(NC(=O)/C=C/c2ccc(OC)c(COc3ccc(Br)cc3)c2)c1C 38.5%, O=C(CCCN1C(=O)/C(=C/c2ccccc2Cl)SC1=S)NNC(=O)c1ccccc1 -19.2%, Cc1ccc(NC(=O)Cc2cc(C(=O)O)c3ccccc3n2)c(C)c1 25.2%, COc1ccc(-c2cn[nH]c2-c2ccc(OCc3ccc(F)cc3)cc2O)cc1OC 4.6%, CCS(=O)(=O)c1ccc2oc(SCC(=O)NCc3ccccc3)nc2c1 36.5%, Cc1ccc(C(=O)Nc2ncc([N+](=O)[O-])s2)cc1 3.8%, CCC(=O)N1c2ccc(S(=O)(=O)N3CCN(c4ccc([N+](=O)[O-])cc4)CC3)cc2CC1C (configuration not stated) 26.6%, CC(=O)NC(c1ccco1)c1ccc2cccnc2c1O (configuration not stated) 26.6%, Cc1ccc(S(=O)(=O)Nc2ccccc2-c2ccccc2NS(=O)(=O)c2ccc(C)cc2)cc1 -1.3%, COc1cccc(/C=C/C(=O)c2ccc(NS(=O)(=O)c3ccc(C)cc3)cc2)c1 4.1%, CCCc1cc(NC(=O)CCl)n(-c2ccccc2)n1 40.2%, CC(=O)c1ccc(N2CCN(C(=S)Nc3ccc(Oc4ccccc4)cc3)CC2)cc1 41.5%, CC(=O)c1c(C)[nH]c(C(=O)Nc2nc(-c3ccc(-c4ccccc4)cc3)cs2)c1C -7.7%, S=C(Nc1ccc(Cl)c(Cl)c1)NC1CCCCC1 44.7%, Oc1ccc(/C=N/Nc2nccnc2Cl)c(O)c1 39.8%, O=S(=O)(Nc1cccc2cccnc12)c1ccccc1 -4%, O=C(NC(NC(=S)Nc1ccccc1)C(Cl)(Cl)Cl)c1cccc(Cl)c1 (configuration not stated) 23.1%, CC1Sc2ccc(S(=O)(=O)CCC(=O)N3CCN(c4ccccc4F)CC3)cc2NC1=O (configuration not stated) 39.3%, CC1CCc2nc(NC(=O)CSc3nc4ccccc4o3)sc2C1 (configuration not stated) 12%, O=C(COc1ccc(Cl)cc1)Nc1nc(-c2ccncc2)cs1 20.3%, Fc1ccc(NC(=S)NNc2ncc(C(F)(F)F)cc2Cl)c(F)c1 49.4%, CCOc1cc(C=C(C(=O)OC)C(=O)OC)ccc1OCc1ccc([N+](=O)[O-])cc1 7.6%, NC(=O)c1nsc(C(=O)N(c2ccccc2)C(C(=O)NCc2ccc(F)cc2)c2ccco2)c1N (configuration not stated) -11.7%, Cc1ccc(S(=O)(=O)N(C)C)cc1NC(=O)COC(=O)/C=C/c1cnc2ccccc2n1 12%, Cc1cc(S(=O)(=O)NCc2ccncc2)c(C)cc1Br 22.7%, O=C(CNc1cccc2ccccc12)N/N=C/c1ccc([N+](=O)[O-])o1 34%
